Source: PubChem BioAssay (NCATS)
Records with an inconclusive call do not appear. A call without a number means that no potency is given here. Activity calls are given as the source filed them. Calls come from the whole dose curve; as a rule, active = well fitted cell-killing curve with a large enough effect; inconclusive = small, poorly fitted or top-dose-only effect; inactive = flat fitted curve, though single readings scatter.

Assay: Cell Viability - LYMP2-024 (AID 988); note: nearly all actives have a fitted effect of over 60% in size
Conditions: LYMP2-024 lymphoblastoid cell viability; series mostly up to 92.2 µM
From the text: NIH Chemical Genomics Center [NCGC]
NIH Molecular Libraries Screening Centers Network [MLSCN]
National Institutes of Environmental Health Sciences [NIEHS]
National Toxicology Program [NTP]
We have developed a 1536-well cell-based assay for quantitative high throughput screening (qHTS) against a number of cell lines to determine in vitro cytotoxicity of small molecules. This particular assay uses a human lymphoblastoid cell line (LYMP2-024) purchased from Coriell Institute for Medical Research.
NCGC Assay Protocol Summary:
The CellTiter-Glo luminescent cell viability assay (Promega) is a homogeneous method to measure the number of viable cells in culture. The end point readout of this assay is based on quantitation of intracellular ATP, an indicator of metabolic activity, using the luciferase reaction. Luciferase catalyzes the oxidation of beetle Luciferin to oxyluciferin and light in the presence of ATP. The luminescent signal is proportional to amount of ATP present.
Using the CellTiter-Glo luminescent cell viability assay, the amount of cellular ATP was measured in the lymphoblastoid cell line with complete culture medium following compound treatment for 24 hours. The assay was performed in opaque white Kalypsys 1536-well plates. In the screen, tetraoctylammonium bromide was used as positive control. Library compounds were measured for their ability to cause acute toxicity in the cell line, as reflected by a decrease in intracellular ATP levels, in a concentration-dependent manner. […] AC50 values were determined from concentration-response data modeled with the standard Hill equation.
qHTS protocol for CellTiter Glo lymphoblastoid cellular assay
[Step] [Parameter] [Value] [Description]
1. Reagent; 5 uL; 2500 lymphoblastoid cells/well
2. Time; 5 hr; 37 C incubation
4. Controls; 23 nL; Tetraoctylammonium bromide 6.4pM to 92 uM
5. Time; 24 hr; 37 C incubation
6. Reagent; 5 uL; CellTiter Glo reagent
7. Time; 30 min; Room Temperature
8. Detection; Luminescence; Viewlux plate reader
Keywords: cell viability, cytotoxicity, lymphoblastoid cell line, luminescence, NTPHTS, NTPHTS_NCGC, NIEHS, DSSTox, MLSMR, MLSCN, NIH Roadmap, qHTS, NCGC
Potency is the fitted concentration of half-maximal effect.

| SMILES | Potency |
| --- | --- |
| FC(Cl)(Cl)Cl | inactive |
| c1ccc(N=NNc2ccccc2)cc1 | inactive |
| CC(C)(Cl)[N+](=O)[O-] | inactive |
| CNC(=O)O/N=C/C(C)(C)S(C)=O (stereo not given) | inactive |
| O=Cc1ccc(Cl)cc1Cl | inactive |
| CC(=O)NNc1ccccc1 | inactive |
| CN(C)c1ccc(N)cc1 | 50.1 µM (active) |
| Nc1ccc([N+](=O)[O-])cc1[N+](=O)[O-] | inactive |
| Cc1cc(C)cc(OP(=O)(Oc2cc(C)cc(C)c2)Oc2cc(C)cc(C)c2)c1 | inactive |
| ClCC(Cl)CCl | inactive |
| CC(C)(C)OOC(=O)c1ccccc1 | inactive |
| CCCC[N+](=O)[O-] | inactive |
| CCOP(=O)(OCC)OCC | inactive |
| CCCCOC(=O)c1ccccc1N | inactive |
| ClC=CCl | inactive |
| COC(=O)Nc1cccc(OC(=O)Nc2cccc(C)c2)c1 | inactive |
| ClCCOCOCCCl | inactive |
| Oc1cc(Cl)ccc1Cl | inactive |
| CCC#N | inactive |
| NNC(N)=S | inactive |

| SMILES | Potency |
| --- | --- |
| Oc1ccc(Cl)c(Cl)c1Cl | inactive |
| O=C(O)C(Cl)(Cl)Br | inactive |
| CCCCNC(=O)n1c(NC(=O)OC)nc2ccccc21 | inactive |
| COc1ccc(C=O)cc1 | inactive |
| ClC(Cl)c1ccccc1 | inactive |
| Clc1ccc(Cl)c(Cl)c1 | inactive |
| O=C(O)CBr | inactive |
| N#CC(O)c1ccccc1 (stereo not given) | inactive |
| CC(C)OS(C)(=O)=O | inactive |
| c1ccc2c(c1)CCNC2 | inactive |
| N#CCc1ccccc1 | inactive |
| COC(=O)c1ccccc1N | inactive |
| ClCC(Cl)Cl | inactive |
| N#C/C=C/C#N | 31.6 µM (active) |
| CCOC(=O)C1OC1(C)c1ccccc1 (stereo not given) | inactive |
| CCCCCCCCCCCOC(=O)c1ccccc1C(=O)OCCCCCCCCCCC | inactive |
| Nc1ccc(Cc2ccc(N)c(Cl)c2)cc1Cl | inactive |
| Cc1cc(Cl)ccc1O | inactive |
| CN(C)C(=O)Nc1ccc(Cl)cc1 | inactive |
| O=C(Cl)c1ccccc1F | inactive |
